Here are results for 40 molecules from PubChem BioAssay (Tox21).

A number with no mark means an inactive call. Active and inactive are the calls of the source. Calls come from the whole dose curve; as a rule, active = well fitted curve in the direction sought with a large enough effect in the repeat runs; inconclusive = weak or mixed curves; inactive = flat fitted curve, though single readings scatter.
% is set by controls: 0 for no effect and ±100 for the full control effect.

This test in a line: qHTS assay to test for compound auto fluorescence at 590 nm (red) in HepG2 cells (AID 720674). The conditions noted are these: HepG2 autofluorescence, red 540/590 nm, 1 h; series mostly up to 91.3 µM; fluorescence, relative to Rose Bengal: at the top concentration. An excerpt: U.S. Tox21 Program National Center for Advancing Translational Sciences [NCATS] NIH Chemical Genomics Center [NCGC] U.S. Environmental Protection Agency [EPA] National Institutes of Environmental Health Sciences [NIEHS] National Toxicology Program [NTP] U.S. Food and Drug Administration [FDA] Tox21 Assay Overview: Compound auto fluorescence often interferes with screening of the compound library against various biological targets and signaling pathways. Some of these compounds may have fluorophoric properties. Such properties may interfere with the assay outputs resulting in false positives and/or negatives. To decrease such complications and ensure the compound activities are relevant in terms of biological response, the Tox21 10K compound library was screened for auto fluorescence. From the fluorophores used as reporter signals in our screening assays, the auto fluorescence equivalencies of compounds against three fluorophores have been evaluated: Triamterene, Fluorescein and Rose Bengal sodium for blue, green and red fluorescence, respectively. The fluorescence intensities were measured using Excitation/Emission wavelengths at 405/460nm, 485/535nm and 540/590nm for blue, green and red labels, respectively. This assay includes the red fluorescence data.
Tox21 Assay Protocol Summary: 2,000 HepG2 cells in 5 uL of culture medium (MEM containing 10% FBS) per well were dispensed into black wall/clear bottom 1536-well plates using a Multidrop Combi Dispenser (ThermoFisher Scientific, Waltham, MA). The assay plates were incubated overnight at 37 C to allow cell attachment to the well bottom, followed by the transfer of 23 nL compound or DMSO vehicle by a pintool work station (Kalypsys , San Diego, CA). After the assay plates were incubated for 1 hr at 37 C and 5% CO2, fluorescence intensities in the assay plates were measured by an Envision (PerkinElmer, Shelton, CT) plate reader using three labels for measuring blue, green and red fluorescence at […] 460, 535 and 590 nm respectively.
For `NCCO`, the molecule was classed as inactive. Still for that read-out and setting: the value for `CCOc1ccccc1C(N)=O` was “inactive”.

On to `Cc1cc(OCCOCC[N+](C)(C)Cc2ccccc2)ccc1C(C)(C)CC(C)(C)C`, for which the outcome was inactive. With `CCCCCC(=O)O[C@]1(C(C)=O)CC[C@H]2[C@@H]3CCC4=CC(=O)CC[C@]4(C)[C@H]3CC[C@@]21C`, the outcome was inactive. Still for that read-out and setting: the value for `CC1COC(=O)O1` (stereo not given) was “inactive”. As to `[Cl][In]([Cl])[Cl]`, the molecule was called inactive. With `CCCCN(CCO)CCCC`, the “fluorescence, relative to Rose Bengal” value was -0.0688% [at 95.7 µM].

In the case of `CC[C@H]1CN2CCc3cc(OC)c(OC)cc3[C@@H]2C[C@@H]1C[C@H]1NCCc2cc(OC)c(OC)cc21`, the result was inactive. For `NC(=Nc1ccccc1)Nc1ccccc1`, the molecule was classed as inactive. Still for that read-out and setting: the value for `CCn1c2ccccc2c2cc(N)ccc21` was “inactive”; that for `CC(=O)Nc1ccc(C(=O)CCl)cc1` was “inactive”; that for `COc1ccc(COC(C)=O)cc1` was “inactive”. Turning to `C=C(C)C(=O)O`, the result was inactive. Still for that read-out and setting: the value for `CCN(CC)CCOc1ccc(/C(=C(\Cl)c2ccccc2)c2ccccc2)cc1` was “inactive”. On to `Cc1scc2c1N(C(=O)CN1CCN(C)CC1)c1ccccc1NC2=O`, for which the “fluorescence, relative to Rose Bengal” value was 0.323% [at 46 µM]. `CC(C)(C)c1cc(C(C)(C)C)c(O)c(C(C)(C)C)c1`: the outcome was inactive. For `CCC(C)(Oc1ccc(C2(c3ccc(OC(C)(CC)C(=O)O)cc3)CCCCC2)cc1)C(=O)O` (stereo not given), the “fluorescence, relative to Rose Bengal” value is -0.0046% [at 46 µM]. Consider `COC(=O)[C@H]1[C@H]2C[C@@H]3c4[nH]c5cc(OC)ccc5c4CCN3C[C@H]2C[C@@H](OC(=O)c2cc(OC)c(OC)c(OC)c2)[C@@H]1OC`, for which the call was inactive. As to `CCC[C@H](N[C@@H](C)C(=O)N1[C@H](C(=O)O)C[C@@H]2CCCC[C@@H]21)C(=O)OCC`, the “fluorescence, relative to Rose Bengal” value is 0.109% [at 46 µM]. In the case of `CC(=O)N[C@@H](CS)C(=O)O`, the result was inactive.

With `Cc1cc(C2(c3cc(C)c(O)cc3C)OS(=O)(=O)c3ccccc32)c(C)cc1O`, the outcome was inactive. On the same count and under the same terms, under `Oc1c(Cl)cc(Cl)cc1Sc1cc(Cl)cc(Cl)c1O` stands “inactive”; under `O`, “inactive”; under `O=C(Oc1ccccc1)c1ccccc1O`, “inactive”. Same read-out and setting: the value for `CC(C)(C)NC(=O)[C@@H]1CN(Cc2cccnc2)CCN1C[C@@H](O)C[C@@H](Cc1ccccc1)C(=O)N[C@H]1c2ccccc2C[C@H]1O` was “inactive”; that for `CCN(CC)c1ccc2c(C)cc(=O)oc2c1` was “inactive”. Take `CCCCCCCCCCCCCCCCCl`: the fluorescence, relative to Rose Bengal is -0.733% [at 18.6 µM]. Regarding `OCCN1CCNCC1`, the molecule was called inactive. As for `CN(C)c1ccc2nc3ccc(=[N+](C)C)cc-3sc2c1`, the molecule was classed as inactive. `CC1=C(C=O)C(C)(C)CC=C1`: the “fluorescence, relative to Rose Bengal” value is 0.0052% [at 95.7 µM]. As to `CCCOC(=O)c1cc(O)c(O)c(O)c1`, the call was inactive. For the molecule `CCc1cc(C(C)(C)C)c(O)c(C(C)(C)C)c1`, the molecule was classed as inactive. `COC(c1ccccc1)(c1ccccc1)[C@H](Oc1nc(C)cc(C)n1)C(=O)O`: the “fluorescence, relative to Rose Bengal” value was -0.291% [at 46 µM]. On to `O=S(=O)(O)c1ccc2nc(-c3ccccc3)[nH]c2c1`, for which the result was inactive. In the case of `Cc1cccc2n[nH]nc12`, the molecule was called inactive. Consider `O=C(O)c1cc(Cl)cc(Cl)c1`, for which the “fluorescence, relative to Rose Bengal” value was 0.0948%. On the same count and under the same terms, the value for `CC[C@@H](N)CO` was -0.007% [at 95.7 µM]. As for `c1ccc2c(c1)-c1cccc3c1c-2cc1ccccc13`, the outcome was inactive. As to `Cc1cc(C(C)(C)C)c(O)c(C(C)(C)C)c1`, the outcome was inactive. Still for that read-out and setting: the value for `c1cc(C(c2ccc(OCC3CO3)cc2)C(c2ccc(OCC3CO3)cc2)c2ccc(OCC3CO3)cc2)ccc1OCC1CO1` (stereo not given) was “inactive”.
